Screening data: PubChem BioAssay, National Center for Advancing Translational Sciences (NCATS)
This is a sample that favours compounds with a hit; in the whole collection about 12% have one here.
PI5P4Ka inh – inhibitors of human PI5P4K alpha; PI5P4Kalpha enzyme, ADP-Glo luminescence, 60 min; hits give low values; P48426; actives 1.2% (n = 330,000); max response, %; active = max response of -50% or lower; inconclusive = between -30% and -50%; inactive = -30% or higher; also: value at the top dose of about 77 µM; % is scaled to controls: 0 for no effect and ±100 for the full control effect
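Controls without substrate or without enzyme flank wells where PI5P4Kalpha converts substrate using 5 microM ATP (final). Incubation lasts 60 minutes at room temperature; ADP formed is read by ADP-Glo luminescence.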
BAZ2B block – BAZ2B (human) inhibition | actives 4.4% (n = 360,000) | AlphaScreen BAZ2B-H3K14Ac peptide displacement | Q9UIF8 | AID 504333 | Potency, µM (highest dose often 114 µM), without a hit: at the highest dose activity change, negative = inhibition, most hits filed as inhibitors; also: potency is read from the fitted curve at half-maximal effect; % is scaled to controls: 0 for no effect and ±100 for the full control effect; nearly all actives have a fitted effect of over 60% in size
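Compounds, titrated to a top concentration of 110 uM, were incubated 30 min at room temperature with preformed BAZ2B/acetyl-K14 H3 peptide complex (50 nM each). Proximity signal was measured by AlphaScreen after 20 min with beads.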
JMJD2A Tudor inh – inhibitors of human JMJD2A Tudor domain | O75164 | AlphaScreen JMJD2A-Tudor / H3K4me3 peptide binding | Potency, µM (series often up to 114 µM), without a hit: at the highest dose activity change, negative = inhibition, usual class: inhibitors | actives 4.4% (n = 390,000); also: potency is read from the fitted curve at half-maximal effect; % is scaled to controls: 0 for no effect and ±100 for the full control effect; nearly all actives have a fitted effect of over 50% in size
PLK1 PBD block – blocks phosphopeptide binding to human PLK1 polo-box domain. P53350. Plk1 PBD binding of FITC phosphopeptide, fluorescence polarization. Potency, µM, inactives show max response, negative = inhibition, most hits filed as inhibitors. actives 2.8% (n = 360,000); also: potency is read from the fitted curve at half-maximal effect; series mostly up to about 57 µM; % is scaled to controls: 0 for no effect and ±100 for the full control effect; nearly all actives have a fitted effect of over 65% in size
HP1b binding inh – HP1-beta chromodomain-methylated histone interaction inhibition. AlphaScreen HP1-beta / biotin-H3K9me3 peptide binding. Potency, µM (series often up to 114 µM), for inactives: at the highest dose activity change, negative = inhibition, actives largely listed as inhibitors. actives 0.56% (n = 390,000). AID 540317; also: potency is read from the fitted curve at half-maximal effect; nearly all actives have a fitted effect of over 70% in size
Target sequence (P83916 whole entry, looked up): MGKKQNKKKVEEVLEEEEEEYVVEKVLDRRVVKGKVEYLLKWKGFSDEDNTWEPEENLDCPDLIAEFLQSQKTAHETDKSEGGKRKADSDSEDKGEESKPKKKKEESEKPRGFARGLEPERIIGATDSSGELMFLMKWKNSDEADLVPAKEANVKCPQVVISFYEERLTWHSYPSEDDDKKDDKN
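HP1-beta protein (50 nM final) preincubated 30 min at room temperature with biotinylated H3(1-18)K9me3 peptide (50 nM) in PBS pH 7.4, 0.01% Tween-20, then compound added for 30 min. AlphaScreen streptavidin donor/nickel chelate acceptor beads (10 ug/mL final), 30 min dark, luminescence read.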
G9a inh – G9a (human) methyltransferase inhibition. G9a H3K9 monomethylation, AlphaScreen, 2 h. AID 504332. actives 8.8% (n = 350,000). Q96KQ7. Potency, µM (series often up to 102 µM), for inactives: at the top dose activity, negative = inhibition, usual class: inhibitors; also: potency is read from the fitted curve at half-maximal effect; % is scaled to controls: 0 for no effect and ±100 for the full control effect; nearly all actives have a fitted effect of over 75% in size
Target sequence (Q96KQ7 913-1193 limits assumed): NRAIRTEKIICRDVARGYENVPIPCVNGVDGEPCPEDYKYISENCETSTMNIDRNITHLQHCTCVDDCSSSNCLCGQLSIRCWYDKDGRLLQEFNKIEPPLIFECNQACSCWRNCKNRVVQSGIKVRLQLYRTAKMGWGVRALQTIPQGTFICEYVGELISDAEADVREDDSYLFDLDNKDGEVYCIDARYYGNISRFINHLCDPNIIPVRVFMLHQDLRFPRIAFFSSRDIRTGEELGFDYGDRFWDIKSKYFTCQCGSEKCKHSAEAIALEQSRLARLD
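Quantitative HTS format: methyltransferase activity on a biotin-tagged H3K9 peptide is measured by AlphaScreen, using a rabbit anti-monomethyl-H3K9 antibody with streptavidin donor and anti-IgG acceptor beads. Final levels are 20 nM enzyme, 500 nM peptide, 20 uM SAM; 2 h RT.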
* = called active by the depositor; ? = inconclusive; / = no result given; [ ] = dose if it differs, or a comment. Unless noted, calls follow the shape of the dose curve; as a rule, active = well fitted curve in the direction sought with a large enough effect; inconclusive = small, poorly fitted or top-dose-only effect, or another doubt; inactive = no such curve, though single readings can be large; an effect the other way counts as inactive or inconclusive.

SMILES | PI5P4Ka inh | BAZ2B block | JMJD2A Tudor inh | PLK1 PBD block | HP1b binding inh | G9a inh
Cn1c(CSCc2ccccc2)nnc1SCC(=O)Nc1ccc(C(=O)O)cc1 | -73.0* | 0.1% | -15.2% | -6.7% | 28.8% | /
Cc1ccc(S(=O)(=O)NNC(=S)NCC2CCCO2)cc1 (stereo unspecified) | 1.5 | -15.1% | -13.8% | -2.0% | -15.6% | 25.1µM*
C=CCn1c(C)cc(C(=O)COC(=O)c2ccc3c(c2)NC(=O)CS3)c1C | ? | ? | ? | ? | ? | 20µM*
Cc1cc(C(=O)N/N=C/c2cccn2C)n[nH]1 | -7.5 | -26.8% | -3.4% | -3.1% | 20.0% | ?
Cc1ccc(NC(=O)CCC(=O)c2cccs2)nc1 | ? | ? | ? | -9.8% | 3.5% | 44.7µM*
CCOc1ccc(-n2cc(C(=O)NC(C)C)c3cc(OC)c(OC)cc3c2=O)cc1 | -9.7 | 0.3% | 20µM* | 23.8µM* | -11.6% | -40.1%
COc1cc2c(cc1OC)CN(C(=O)c1cc(S(=O)(=O)N3CCOCC3)ccc1Cl)CC2 | 1.6 | -13.9% | ? | -11.6% | 20.2% | 50.1µM*
O=C(Sc1n[nH]c(=O)[nH]c1=O)c1ccccc1 | -74.5* | / | 7.08µM* | 5.32µM* | ? | /
Cc1ccc2cc(C(c3nnnn3CC3CCCO3)N3CCc4ccccc4C3)c(=O)[nH]c2c1 (stereo unspecified) | -6.0 | 1.9% | -34.2% | -21.1% | 15.8% | ?
CC(=O)Nc1ccc(NC(=O)CN2CCN(c3cccc(C(F)(F)F)c3)CC2)cc1 | 3.2 | -7.7% | -22.8% | -1.4% | 11.4% | 35.8%[59 µM]
Cc1ccccc1NS(=O)(=O)c1ccc(C(=O)N(C)CC(=O)Nc2ccccc2Br)cc1 | 3.9 | / | -20.9% | -13.3% | 33.8% | /
COc1cc(C(=O)NCC(=O)N/N=C/c2cccnc2)cc(OC)c1OC | 2.3 | 1.9% | -8.5% | -1.4% | 30.3% | 17.1%
Cc1c(C(=O)Nc2ccc(-n3c(C)nc4ccccc4c3=O)cc2)cccc1[N+](=O)[O-] | / | -7.3% | -14.6% | / | 11.5% | -12.2%[59 µM]
CC(=O)Nc1ccc(S(=O)(=O)NNc2ccc([N+](=O)[O-])cc2)cc1 | -3.4 | 50.1µM* | 6.31µM* | ? | ? | 1.26µM*
CC1CC(=O)Nc2ccccc2N1S(=O)(=O)c1ccccc1 (stereo unspecified) | -27.5 | 37.3% | 17.8µM* | 26.7µM* | -3.0% | -22.5%[59 µM]
CCC(C)NC(=O)c1cc(-c2cccs2)nc2ccccc12 (stereo unspecified) | 0.0 | -1.3% | -9.1% | -9.0% | 69.6% | 21.4%
OC(COc1ccc2c(c1)OCO2)CN1CCN(c2ccccc2)CC1 (stereo unspecified) | -0.1 | -37.8% | ? | -9.3% | 1.7% | 50.1µM*
COc1ccc2c(C)cc(N3CCN(Cc4ccccc4)CC3)nc2c1 | -1.5 | 3.4% | -5.0% | -7.0% | 20.6% | 14.3%[2.33 µM]
CCOCCCNCc1cccc(OC)c1 | / | ? | 3.55µM* | -0.4% | -52.1% | 3.98µM*
COc1ccc(NC(=O)c2ccc(CN3CCN(c4ccccc4)CC3)cc2)cc1OC | -0.5 | -1.9% | -20.1% | 0.6% | 13.3% | -29.0%[59 µM]
CCCC1CC(C)(C(=O)CSc2n[nH]c(-c3ccccc3)n2)OC1=O (stereo unspecified) | / | ? | 35.5µM* | -13.4% | -9.5% | 31.6µM*
Cn1c(=O)c2ccccc2n2c(CCl)nnc12 | 1.9 | -2.3% | -3.5% | -2.1% | 25.7% | -7.7%
Cc1ccccc1SCC(=O)OCC(=O)NCCNC(=O)COC(=O)CSc1ccccc1C | 2.9 | -13.3% | -8.5% | 2.9% | 37.2% | 50.1µM*
CC(OC(=O)c1nccnc1N)C(=O)Nc1ccc(S(=O)(=O)N2CCCC2)cc1 (stereo unspecified) | 1.6 | 7.4% | -4.8% | -7.7% | 7.0% | -13.9%
COc1ccc(C(=O)NCC(c2ccc(N(C)C)cc2)N2CCCC2)cc1 (stereo unspecified) | / | -37.4% | ? | / | -7.0% | ?
SMILES | PI5P4Ka inh | BAZ2B block | JMJD2A Tudor inh | PLK1 PBD block | HP1b binding inh | G9a inh
Nc1nc(NC(=O)c2ccc(Cl)cc2)nn1-c1ccccc1 | 0.3 | ? | -18.3% | 1.9% | 25.6% | 0.4%[59 µM]
COc1ccc(NC(=O)Nc2cccs2)cn1 | -12.0 | -37.4% | -35.2% | -25.3% | 9.1% | 35.5µM*
CCCn1c2ccccc2c2cn[nH]c(=O)c21 | -8.1 | -2.2% | -11.1% | -4.6% | -5.1% | 4.4%
CN=c1sc(C(=O)Nc2cccc(Cl)c2)cc(=O)n1C | -62.3* | 7.6% | 44.7µM* | ? | -5.1% | 8.8%[59 µM]
N#CC1=C(N)Oc2n[nH]c(-c3ccccc3)c2C1c1ccsc1 (stereo unspecified) | -65.0* | -7.4% | -25.3% | ? | 13.7% | ?
C=CCn1c(CCC(O)COCCCCC)n[nH]c1=S (stereo unspecified) | -5.0 | -19.9% | 20µM* | -10.5% | -13.8% | 28.2µM*
COc1ccc(C2C(C(=O)c3sc(C)nc3C)=C(O)C(=O)N2CCCn2ccnc2)cc1 (stereo unspecified) | -4.3 | / | -28.0% | 5.1% | -3.1% | /
COc1ccccc1CNC(=O)CCc1c(C)nn(-c2ccc(N3CCCC3)nn2)c1C | / | -19.2% | -7.0% | / | 51.6% | -1.5%[59 µM]
C=CC[n+]1c(/C=C2\C=Cc3cc(C)ccc3N2CC)ccc2ccccc21 | -11.9 | 35.5µM* | 50.1µM* | -2.1% | ? | 28.2µM*
O=C(Nc1ccc([N+](=O)[O-])cc1Cl)c1cc(Br)ccc1O | / | / | ? | / | 4.4% | /
CC1CCC/C(=C\Nc2ccc3c(c2)OCO3)C1=O (stereo unspecified) | -16.2 | ? | 100µM* | -19.3% | -10.4% | 8.91µM*
CC(=O)Nc1ccc(S(=O)(=O)NNC(=O)c2ccc([N+](=O)[O-])cc2)cc1 | -1.8 | -15.8% | -12.6% | -1.9% | 3.5% | -21.9%
CC(=O)Nc1nonc1-c1nnc(SCC(=O)Nc2ccc(C)cc2C)n1C | / | -5.5% | -13.9% | / | 9.3% | 7.4%[59 µM]
CCOCCCNCc1c(Cl)cccc1Cl | -5.6 | ? | 5.01µM* | -5.6% | ? | ?
O=C(Nc1cccc([N+](=O)[O-])c1)Nc1ccc2c(c1)CCC2 | 5.3 | 7.8% | -35.6% | -4.0% | 15.0% | 108.4%
COc1ccc(/C(O)=C2/C(=O)C(=O)N(CCCC(=O)O)C2c2ccc(OC)cc2)cc1 (stereo unspecified) | -3.9 | ? | 44.7µM* | -0.8% | 6.2% | -18.8%
